The nature of experiment [1]: qHTS assay to identify small molecule antagonists of the glucocorticoid receptor (GR) signaling pathway - cell viability counter screen (AID 720693). Further: nearly all actives have a fitted effect of over 55% in size.
A short description of experiment [2]: qHTS assay for identifying genotoxic compounds that show differential cytotoxicity against isogenic chicken DT40 cell lines with known DNA damage response pathways - wild type cell line (AID 743012). Further: nearly all actives have a fitted effect of over 60% in size. Further: potency means the concentration at half of the fitted maximal effect. A digest of the protocol: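 300 wt DT40 cells/well; cpd (DMSO) pintool-transferred after ~0.5 h at 37 C/5% CO2; 40 h incubation; CellTiter-Glo added, 30 min RT; luminescence read.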

The nature of experiment [3]: qHTS assay for identifying genotoxic compounds that show differential cytotoxicity against isogenic chicken DT40 cell lines with known DNA damage response pathways - Rev3 mutant cell line (AID 743014). Further: nearly all actives have a fitted effect of over 55% in size. Further: potency means the concentration at half of the fitted maximal effect.
Experiment [4] in a line: qHTS assay for identifying genotoxic compounds that show differential cytotoxicity against isogenic chicken DT40 cell lines with known DNA damage response pathways - Rad54/Ku70 mutant cell line (AID 743015). Further: nearly all actives have a fitted effect of over 60% in size. Further: potency means the concentration at half of the fitted maximal effect.
Experiment [5] can be described thus: qHTS assay to identify small molecule antagonists of the androgen receptor (AR) signaling pathway - cell viability counter screen (AID 743033; further: nearly all actives have a fitted effect of over 45% in size). For orientation: qHTS replaces the single test concentration by a dilution series.
Experiment [6] is described as follows: qHTS assay to identify small molecule antagonists of the androgen receptor (AR) signaling pathway using the MDA cell line - cell viability counter screen (AID 743041; further: nearly all actives have a fitted effect of over 45% in size). A digest of the protocol:
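Viability read by CellTiter-Fluor fluorescence in the same wells as the antagonist screen, added after 15.5 h of a 16 h, 37C exposure. Human breast carcinoma MDA-kb2 AR-luc cells, compounds co-dosed with agonist R1881.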

Experiment [7] in a line: qHTS assay to identify small molecule antagonists of the thyroid receptor (TR) signaling pathway (AID 743065). Further: nearly all actives have a fitted effect of over 55% in size. Further: potency means the concentration at half of the fitted maximal effect. Put shortly:
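Antagonism measured as loss of luciferase signal in GH3 cells stably carrying a TRE-luciferase reporter, co-treated with compound and T3 (1 nM final) for 23.5 h at 37 C. Viability was read in the same well by CellTiter-Fluor.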

For experiment [8], the system named is thyroid hormone receptor (rat, GH3 cells). Put plainly: qHTS assay to identify small molecule agonists of the thyroid receptor (TR) signaling pathway (AID 743066; calls by dose curve).
Experiment [9] concerns the target Estrogen receptor (Homo sapiens) (UniProt P03372). Put plainly: qHTS assay to identify small molecule antagonists of the estrogen receptor alpha (ER-alpha) signaling pathway (AID 743069; active means well fitted curve in the direction sought with a large enough effect in the signal ratio in the repeat runs, not every such curve was filed as active; the % refers to the signal ratio). A digest of the protocol:
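Antagonist mode: compounds in DMSO were co-added with 17beta-estradiol to ER-alpha-bla HEK293 cells (2% charcoal-stripped serum) and left 18 h at 37C. Reporter inhibition was measured as FRET fluorescence after 2 h LiveBLAzer substrate at room temperature.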

The target is the same in experiment [10]. Put plainly: qHTS assay to identify small molecule agonists of the estrogen receptor alpha (ER-alpha) signaling pathway (AID 743075; calls by dose curve;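 further: HEK293 GripTite cells with ER-alpha and UAS-driven beta-lactamase reporter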).
The nature of experiment [11]: qHTS assay to identify small molecule antagonists of the estrogen receptor alpha (ER-alpha) signaling pathway using the BG1 cell line (AID 743080; calls by dose curve;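 further: BG1 cells stimulated with 17beta-estradiol alongside compound; series mostly up to about 70 µM; nearly all actives have a fitted effect of over 25% in size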). A digest of the protocol:
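BG1Luc4E2, endogenous ER-alpha, 4xERE-luc; 5 d charcoal-stripped FBS, phenol red free; 24 h plating; cpd + 17beta-estradiol 21.5 h, 37 C/5% CO2; CellTiter-Fluor viability 30 min, then ONE-Glo luciferase 30 min RT.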

Experiment [12] in a line: qHTS assay to identify small molecule antagonists of the estrogen receptor alpha (ER-alpha) signaling pathway using the BG1 cell line - cell viability counter screen (AID 743081).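 Further: compound given together with 17beta-estradiol as the ER stimulus; series mostly up to about 70 µM; nearly all actives have a fitted effect of over 45% in size.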
Another experiment has as its target Aromatase (Homo sapiens) (UniProt P11511). Briefly: qHTS assay to identify aromatase inhibitors (AID 743083). Further: nearly all actives have a fitted effect of over 55% in size. Further: potency means the concentration at half of the fitted maximal effect.
A short description of experiment [13]: qHTS assay to identify small molecule antagonists of the estrogen receptor alpha (ER-alpha) signaling pathway - cell viability counter screen (AID 743074; calls by dose curve;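 further: HEK293 cells carrying ER-alpha-UAS-bla reporter stimulated with 17beta-estradiol; nearly all actives have a fitted effect of over 45% in size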).
In experiment [14] the target is Estrogen receptor (Homo sapiens) (UniProt P03372). Put plainly: qHTS assay to identify small molecule agonists of the estrogen receptor alpha (ER-alpha) signaling pathway using the BG1 cell line (AID 743079). Further: nearly all actives have a fitted effect of over 20% in size.
The target in experiment [15] is Androgen receptor (Homo sapiens) (UniProt P10275). Put plainly: qHTS assay to identify small molecule agonists of the androgen receptor (AR) signaling pathway using the MDA cell line (AID 743040; further: nearly all actives have a fitted effect of over 20% in size). Put shortly: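 Luciferase agonist assay: 16 h compound exposure at 37C without CO2 in MDA-kb2 AR-luc cells, whose MMTV promoter responds to both AR and GR. Luminescence measured after 30 min room-temperature incubation with ONE-Glo.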

A short description of experiment [16]: qHTS assay to identify small molecule antagonists of the thyroid receptor (TR) signaling pathway - cell viability counter screen (AID 743064). Further: nearly all actives have a fitted effect of over 50% in size. Further: potency means the concentration at half of the fitted maximal effect. Put shortly: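 Viability of T3-stimulated (1 nM final) GH3.TRE-Luc cells is measured by CellTiter-Fluor fluorescence after 23.5 h compound exposure at 37 °C plus 30 min reagent incubation.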
Experiment [17] addresses Androgen receptor (Homo sapiens) (UniProt P10275). Briefly: qHTS assay to identify small molecule agonists of the androgen receptor (AR) signaling pathway (AID 743036; active means well fitted activation curve with a large enough effect in the signal ratio in the repeat runs, with a control signal flat, not every such curve was filed as active; the % refers to the signal ratio). A digest of the protocol: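 Screening used 2,000 AR-bla HEK293 cells per well, treated 16 h at 37C with test compounds in DMSO alongside positive and DMSO-only controls; beta-lactamase activity was then read by LiveBLAzer B/G FRET fluorescence after 2 h at room temperature.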

For experiment [18] the target is unchanged. Put plainly: qHTS assay to identify small molecule antagonists of the androgen receptor (AR) signaling pathway using the MDA cell line (AID 743042; further: nearly all actives have a fitted effect of over 55% in size). A digest of the protocol:
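Antagonist mode: compounds plus R1881 agonist added to MDA-kb2 AR-luc cells, incubated 16 h at 37C. Luciferase reporter luminescence quantified, with multiplexed CellTiter-Fluor readout for cell viability.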

SMILES strings stand for the structures. Results filed as inconclusive are left out. The source made the active and inactive calls. Unless noted, the call rests on the fitted dose curve; in most records, active means well fitted curve in the direction sought with a large enough effect in the repeat runs; inconclusive means weak or mixed curves; inactive means no such curve, though single readings can be large; an effect the other way counts as inactive or inconclusive.

Chain of Estrogen receptor (Homo sapiens) (P03372 whole entry, looked up): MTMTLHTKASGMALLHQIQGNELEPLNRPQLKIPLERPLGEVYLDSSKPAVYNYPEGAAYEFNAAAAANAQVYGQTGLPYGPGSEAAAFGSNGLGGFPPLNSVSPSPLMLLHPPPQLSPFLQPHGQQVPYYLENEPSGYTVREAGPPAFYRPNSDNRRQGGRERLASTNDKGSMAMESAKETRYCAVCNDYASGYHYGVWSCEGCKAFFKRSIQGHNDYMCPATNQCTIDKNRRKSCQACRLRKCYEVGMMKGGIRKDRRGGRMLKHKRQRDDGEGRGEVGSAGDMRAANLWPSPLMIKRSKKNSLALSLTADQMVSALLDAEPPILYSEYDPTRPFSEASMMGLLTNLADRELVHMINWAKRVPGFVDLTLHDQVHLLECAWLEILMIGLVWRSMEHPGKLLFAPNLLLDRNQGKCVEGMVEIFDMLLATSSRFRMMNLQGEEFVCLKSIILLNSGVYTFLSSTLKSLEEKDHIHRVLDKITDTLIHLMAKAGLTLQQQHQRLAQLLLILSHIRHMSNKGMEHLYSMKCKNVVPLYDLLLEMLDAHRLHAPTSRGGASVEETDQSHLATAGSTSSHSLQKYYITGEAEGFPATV
Chain of Androgen receptor (Homo sapiens) (P10275 whole entry, looked up): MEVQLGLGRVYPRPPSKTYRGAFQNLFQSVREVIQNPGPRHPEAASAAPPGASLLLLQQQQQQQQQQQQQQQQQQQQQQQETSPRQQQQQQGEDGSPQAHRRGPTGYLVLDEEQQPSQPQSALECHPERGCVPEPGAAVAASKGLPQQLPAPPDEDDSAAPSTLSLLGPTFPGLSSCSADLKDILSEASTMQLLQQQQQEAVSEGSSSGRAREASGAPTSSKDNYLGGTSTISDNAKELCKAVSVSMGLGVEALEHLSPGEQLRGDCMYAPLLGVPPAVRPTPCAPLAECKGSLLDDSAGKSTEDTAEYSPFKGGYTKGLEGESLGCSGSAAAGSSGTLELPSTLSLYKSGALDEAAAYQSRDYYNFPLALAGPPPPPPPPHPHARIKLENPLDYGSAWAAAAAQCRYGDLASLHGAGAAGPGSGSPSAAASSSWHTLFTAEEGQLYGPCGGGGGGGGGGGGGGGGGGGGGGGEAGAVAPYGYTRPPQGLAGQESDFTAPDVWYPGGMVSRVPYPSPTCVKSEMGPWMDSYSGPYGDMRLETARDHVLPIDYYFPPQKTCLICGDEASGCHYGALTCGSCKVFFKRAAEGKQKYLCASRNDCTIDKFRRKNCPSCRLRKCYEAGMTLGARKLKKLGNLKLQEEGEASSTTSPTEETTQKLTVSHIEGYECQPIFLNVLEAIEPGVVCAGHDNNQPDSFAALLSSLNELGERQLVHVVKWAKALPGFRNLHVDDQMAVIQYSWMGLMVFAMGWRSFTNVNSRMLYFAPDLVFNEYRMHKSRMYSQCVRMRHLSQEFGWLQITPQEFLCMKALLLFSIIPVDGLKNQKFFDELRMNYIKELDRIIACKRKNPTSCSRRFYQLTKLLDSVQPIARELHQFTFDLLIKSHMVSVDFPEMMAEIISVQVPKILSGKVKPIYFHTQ
Chain of Aromatase (Homo sapiens) (P11511 whole entry, looked up): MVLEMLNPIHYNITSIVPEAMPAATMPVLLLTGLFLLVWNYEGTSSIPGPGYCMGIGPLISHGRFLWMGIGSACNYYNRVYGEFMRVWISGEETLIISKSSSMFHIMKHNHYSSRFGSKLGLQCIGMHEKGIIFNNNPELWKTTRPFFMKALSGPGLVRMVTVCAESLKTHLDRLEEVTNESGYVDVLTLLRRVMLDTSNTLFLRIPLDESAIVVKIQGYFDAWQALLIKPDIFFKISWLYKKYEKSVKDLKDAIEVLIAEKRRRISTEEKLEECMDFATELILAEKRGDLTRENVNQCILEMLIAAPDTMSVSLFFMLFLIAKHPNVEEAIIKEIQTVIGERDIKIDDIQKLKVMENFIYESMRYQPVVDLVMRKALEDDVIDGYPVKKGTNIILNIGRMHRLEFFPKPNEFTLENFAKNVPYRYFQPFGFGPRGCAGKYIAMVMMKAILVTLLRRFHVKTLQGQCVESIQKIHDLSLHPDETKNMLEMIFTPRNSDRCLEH

`CCCCCCCCCC(=O)OCC`: the Potency result in experiment [1], in experiment [2], in [3], in experiment [4], in experiment [5] and in experiment [6] was “inactive” throughout. For the same compound, the Potency entry in experiment [7], in [8], in experiment [9], in experiment [10], in experiment [11] and in experiment [12] was “inactive” in each case. For the same compound, in the experiment with Aromatase (Homo sapiens), the Potency result is “inactive”.
With `C=CCCCCCC`, the Potency entry in [1], in experiment [2], in experiment [3], in experiment [4], in experiment [5] and in [6] was “inactive” throughout. Besides, the Potency result in [7], in experiment [8], in [9], in experiment [10], in experiment [14] and in experiment [12] was “inactive” each time. The Potency result with Aromatase (Homo sapiens) is “inactive”. Also, the call in [13] was inactive.
In the case of `CC(C)(C)c1cc(CO)cc(C(C)(C)C)c1O`, the Potency result in experiment [1], in experiment [6], in experiment [8], in experiment [10] and in experiment [12] was “inactive” each time. Moreover, the Potency was 31.2 µM (active) in [2], 27.8 µM (active) in experiment [3], 22.1 µM (active) in experiment [4] and 62.3 µM (active) in [7].
As for `O=C(CC(=O)c1ccccc1)c1ccccc1`, the Potency result in experiment [1], in experiment [5], in [6], in [7], in experiment [8] and in experiment [12] was “inactive” in each case. Also, the Potency result with Aromatase (Homo sapiens) is “inactive”. Moreover, the Potency in experiment [2] was 36.9 µM (active); in [3], 26.2 µM (active); in experiment [4], 23.3 µM (active). Besides, the call in experiment [13] was inactive.
As for `Cc1cc(O)ccc1N`, the Potency result in [1], in [15], in experiment [9], in [10], in experiment [14] and in experiment [12] was “inactive” in each case. The Potency in experiment [2] was 13.8 µM (active); in experiment [3], 6.14 µM (active); in experiment [4] it was 9.74 µM (active); in experiment [16] it was 30.8 µM (active); with Aromatase (Homo sapiens) it was 54.8 µM (active). Further, in experiment [13], the result was inactive.
As for `CC(C)CC=O`, the Potency entry in [1], in experiment [2], in experiment [3], in experiment [4], in experiment [5] and in [6] was “inactive” in each case. Moreover, the Potency result in experiment [7], in [8], in experiment [9], in experiment [10], in experiment [14] and in experiment [12] was “inactive” in each case. Besides, in the experiment with Aromatase (Homo sapiens), the Potency entry was “inactive”. In addition, the compound was called inactive in experiment [13].
`NCCCN(CCO)CCO`: the Potency entry in experiment [1], in experiment [2], in experiment [3], in experiment [4], in experiment [15] and in experiment [6] was “inactive” each time. The Potency entry in experiment [18], in experiment [16], in experiment [7], in [8], in [9] and in experiment [10] was “inactive” in each case. Besides, the Potency entry (in experiment [14]; in [11]; in [12]; in the experiment with Aromatase (Homo sapiens)) was “inactive” each time. The outcome in experiment [17] and in [13] was inactive.
For the compound `CCCCOCCOCCOCCOCCO`, the Potency result in experiment [1], in [2], in experiment [4], in experiment [5], in experiment [6] and in [16] was “inactive” throughout. The Potency entry in experiment [7], in experiment [8], in [9], in experiment [10], in [11] and in experiment [12] was “inactive” each time. Moreover, in the experiment with Aromatase (Homo sapiens), the Potency result was “inactive”. In experiment [13], the result was inactive.
For the compound `N#CCc1cccc(C(F)(F)F)c1`, the Potency result in experiment [1], in experiment [2], in experiment [3], in experiment [5], in [6] and in experiment [16] was “inactive” throughout. For the same compound, the Potency result in experiment [7], in experiment [8], in [9], in [10], in experiment [14] and in experiment [11] was “inactive” each time. In addition, the Potency entry (in experiment [12]; with Aromatase (Homo sapiens)) was “inactive” each time. The compound was classed as inactive in experiment [13].
`CC(C)c1ccccc1C(C)C`: the Potency entry in [1], in experiment [2], in [3], in experiment [5], in [6] and in experiment [8] was “inactive” throughout. The Potency result (in [12]; with Aromatase (Homo sapiens)) was “inactive” in each case. The Potency in experiment [16] was 54.5 µM (active); in experiment [7], 61.2 µM (active). Further, the call in experiment [13] was inactive.
Regarding `CCOC(=O)C1=C(C)NC(C)=C(C(=O)OC)C1c1cccc([N+](=O)[O-])c1` (stereo not drawn), the Potency entry in [1], in experiment [5], in experiment [6], in experiment [16], in experiment [7] and in experiment [8] was “inactive” in each case. The Potency result (in [9]; in experiment [10]; in [12]; with Aromatase (Homo sapiens)) was “inactive” each time. The Potency in experiment [2] and in [4] was 26.6 µM (active) throughout. In addition, in experiment [13], the outcome was inactive.
With `CCN(CC)CCc1nc(-c2ccccc2)no1`, the Potency result in experiment [1], in experiment [2], in experiment [4], in experiment [5], in [6] and in experiment [16] was “inactive” in each case. Moreover, the Potency entry in experiment [7], in experiment [8], in experiment [9], in experiment [10], in experiment [14] and in experiment [12] was “inactive” in each case. The Potency result with Aromatase (Homo sapiens) was “inactive”. Further, the compound was classed as inactive in [13].

The values are drawn from PubChem BioAssay (Tox21).
